High-throughput results deposited in PubChem by National Center for Advancing Translational Sciences (NCATS).
Tau fluor cs – counter-screen for tau fibril formation inhibitors. tau K18 P301L Alexa594 fluorescence, heparin fibrillization. Potency, µM (titrated, usually from 57.7 µM). 280,000 tested, 0.93% active; note: nearly all actives have a fitted effect of over 55% in size
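Human K18 P301L tau (15 uM unlabeled plus 0.24 uM Alexa 594-labeled, final) in 100 mM sodium acetate pH 7 was mixed with compound and 20 uM heparin and incubated 6 hr at 37 C.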
Sfp PPTase inh – blocks B. subtilis Sfp PPTase activity | Q9F4F7 | 310,000 tested, 3.5% active | AID 1490 | Biochemical Sfp PPTase activity, qHTS | Potency, µM, actives largely listed as inhibitors;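 note: the enzyme is Sfp with the accession as filed and its product quenches rhodamine fluorescence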
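Compounds were incubated with enzyme (final 15 nM) for 15 min at room temperature before substrate addition started the reaction. Fluorescence at 525 nm excitation, 598 nm emission was recorded immediately and after 30 minutes.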
Tau FP inhib – blocks human tau fibril formation measured by polarization | K18 P301L tau heparin fibrillization, Alexa594 FP, 6 h | Potency, µM (series often up to 57.7 µM), actives largely listed as inhibitors | 280,000 tested, 0.39% active; note: nearly all actives have a fitted effect of over 55% in size
Target sequence (P10636 561-689 P618L limits assumed): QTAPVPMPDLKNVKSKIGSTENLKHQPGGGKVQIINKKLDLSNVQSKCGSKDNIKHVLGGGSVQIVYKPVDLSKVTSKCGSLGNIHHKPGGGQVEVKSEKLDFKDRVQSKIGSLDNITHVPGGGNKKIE
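K18 P301L tau (15 uM unlabeled/0.24 uM Alexa 594-labeled, final) + compound + heparin 20 uM final; 100 mM NaOAc pH 7; 6 hr 37 C; ThT 30 uM final added, 1 hr RT; FP ex 555/em 632 nm.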
PLK1 PBD inh – inhibitors of human PLK1 polo-box domain binding; 360,000 tested, 2.8% active; Plk1 PBD binding of FITC phosphopeptide, fluorescence polarization; Potency, µM, actives largely listed as inhibitors; AID 720504; note: series mostly up to about 57 µM; nearly all actives have a fitted effect of over 65% in size
Tau ThT inhib – blocks human tau fibril formation measured by thioflavin T; recombinant tau K18 P301L, heparin-induced fibrillization, ThT fluorescence; Potency, µM (highest dose often 57.4 µM), hits mostly inhibitors; 270,000 tested, 2.1% active; note: nearly all actives have a fitted effect of over 55% in size
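Fibril formation assay: tau K18 P301L at 15 uM with trace Alexa 594 label, heparin inducer 20 uM, pH 7 sodium acetate buffer, 37 C for 6 hr; endpoint ThT signal.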
VDR inhibitor – inhibitors of human vitamin D receptor; 400,000 tested, 0.93% active; VDR-SRC2-3 peptide fluorescence polarization, 2 h; Potency, µM, actives largely listed as inhibitors; P11473
Target sequence (P11473 whole entry, looked up): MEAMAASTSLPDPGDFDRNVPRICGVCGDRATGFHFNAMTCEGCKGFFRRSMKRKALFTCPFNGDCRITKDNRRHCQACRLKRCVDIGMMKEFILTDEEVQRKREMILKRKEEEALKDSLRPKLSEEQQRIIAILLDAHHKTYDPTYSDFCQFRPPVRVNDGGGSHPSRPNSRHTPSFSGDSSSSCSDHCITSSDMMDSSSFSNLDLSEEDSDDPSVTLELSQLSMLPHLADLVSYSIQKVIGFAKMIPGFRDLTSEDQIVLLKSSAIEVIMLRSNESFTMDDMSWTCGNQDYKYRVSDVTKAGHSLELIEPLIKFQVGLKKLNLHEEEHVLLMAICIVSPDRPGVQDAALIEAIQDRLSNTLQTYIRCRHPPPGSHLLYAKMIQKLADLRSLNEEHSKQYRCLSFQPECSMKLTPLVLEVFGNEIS
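Reagent solutions, kept cold and dark, are dispensed first; compounds are then pinned in at 23 nl, plates briefly spun, and incubated 2 h at ambient temperature. Inhibition of VDR–SRC2-3 peptide binding is read by fluorescence polarization.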
Of the large screens only hits and unclear results are named; the others gave an inactive call; [ ] = remark or other dose. Compounds with a hit are over-represented: about 6% of the library has one in this group of screens. Calls come from the whole dose curve; as a rule, active = well fitted curve in the direction sought with a large enough effect; inconclusive = small, poorly fitted or top-dose-only effect, or another doubt; inactive = no such curve, though single readings can be large; an effect the other way counts as inactive or inconclusive.

CCc1ccc(CNC(=O)C2CCCN(c3nn4cc(-c5ccc(F)cc5)nc4s3)C2)cc1 (stereo not given)	Tau ThT inhib inconclusive (no result: Sfp PPTase inh, PLK1 PBD inh)
CCOc1cc(C(c2c(C)[nH][nH]c2=O)c2c(C)[nH][nH]c2=O)cc([N+](=O)[O-])c1O	none (no result: Tau fluor cs, Tau FP inhib, Tau ThT inhib)
Nc1c(S(=O)(=O)c2cccc(Cl)c2)c2nc3ccccc3nc2n1/N=C/c1ccc(O)c(O)c1	Tau fluor cs 5.6µM[quencher], Tau FP inhib inconclusive, Tau ThT inhib inconclusive (no result: PLK1 PBD inh, VDR inhibitor)
O=C(Oc1cc(-c2ccccc2)no1)c1ccc(Cl)cc1	PLK1 PBD inh 24µM
Cc1ccc2c(c1)C(C)CC(C)(C)N2C(=O)CN1CCN(C)CC1 (stereo not given)	Sfp PPTase inh 56µM (no result: Tau ThT inhib)
O=C(O)COc1ccccc1/C=N/n1c(C2CCCCC2)n[nH]c1=S	Sfp PPTase inh 50.1µM, PLK1 PBD inh inconclusive, VDR inhibitor inconclusive (no result: Tau fluor cs, Tau FP inhib, Tau ThT inhib)
O=C(NCc1ccccc1)C1c2ccccc2OCC(=O)N1CC(F)(F)F (stereo not given)	none (no result: Tau fluor cs, Sfp PPTase inh, Tau FP inhib, Tau ThT inhib, VDR inhibitor)
O=[N+]([O-])c1c(NCc2ccco2)ccc2nonc12	none
CCCSc1cc(NCCOC(C)=O)c([N+](=O)[O-])c2nonc12	Tau fluor cs inconclusive, PLK1 PBD inh inconclusive, Tau ThT inhib inconclusive, VDR inhibitor inconclusive
Cc1cccc(NC(=O)c2nc[nH]c2C(=O)N[C@@H](CC(C)C)C(=O)OC(C)(C)C)c1	Tau fluor cs inconclusive, Tau FP inhib 13µM
CNc1ccc(/C=C(\CCC(=O)O)c2nc3ccccc3s2)cc1[N+](=O)[O-]	Tau fluor cs inconclusive, Tau ThT inhib 3.2µM
Cc1ccc2nc(/N=C(\N)NC(=O)NC3CCCCC3)nc(C)c2c1	Sfp PPTase inh 44.7µM, Tau ThT inhib inconclusive
C/C=C\C=C\C(=O)N1CC2(CC(c3cccc(NC(=O)CC(c4ccccc4)c4ccccc4)c3)=NO2)C[C@H]1C(N)=O (stereo not given in full)	Sfp PPTase inh 45µM, PLK1 PBD inh 34µM, VDR inhibitor inconclusive
Cc1cc(-n2c(C)cc(C(=O)CSc3ccccn3)c2C)no1	PLK1 PBD inh 16.8µM (no result: Tau fluor cs, Sfp PPTase inh, Tau FP inhib, Tau ThT inhib)
O=C1CC(c2ccc(Cl)cc2)Oc2ccc(Cl)cc21 (stereo not given)	VDR inhibitor inconclusive (no result: Tau fluor cs, Sfp PPTase inh, Tau FP inhib, Tau ThT inhib)
CC1=NN(c2ccc([N+](=O)[O-])cc2)C(=O)C1[N+](=O)[O-] (stereo not given)	Tau fluor cs inconclusive, Tau ThT inhib 12.6µM, VDR inhibitor inconclusive (no result: PLK1 PBD inh)
CCN(CC)C(=O)CSc1nc2sc3c(c2c(=O)n1CCCOC)CCC3	PLK1 PBD inh 24µM, VDR inhibitor inconclusive (no result: Tau fluor cs, Tau FP inhib, Tau ThT inhib)
CCOc1ccc(NC(=O)CN(C)C(=O)c2cn(-c3ccc(F)cc3)nc2-c2cccc(OC)c2)cc1OCC	none (no result: Tau fluor cs, Sfp PPTase inh, Tau FP inhib, Tau ThT inhib)
COc1cc(C2c3cc4c(cc3CC3COC(=O)N32)OCO4)cc(OC)c1OC (stereo not given)	none (no result: Tau fluor cs, Sfp PPTase inh, Tau FP inhib, Tau ThT inhib)
COc1cc(C(c2c(C)[nH][nH]c2=O)c2c(C)[nH][nH]c2=O)cc([N+](=O)[O-])c1O	Tau FP inhib inconclusive, PLK1 PBD inh 27µM, Tau ThT inhib 14µM
CC(CC(=O)O)Nc1ccccc1O (stereo not given)	Sfp PPTase inh 35.5µM, Tau ThT inhib inconclusive
Cc1cc(-c2nnc(-c3ccccc3)c(-c3ccccc3)n2)c(C)o1	Sfp PPTase inh 14.1µM, Tau ThT inhib inconclusive, VDR inhibitor inconclusive
CCCC(=O)N/C(N)=N/c1nc(C)c2cc(C)ccc2n1	none
O=C1/C(=N\S(=O)(=O)c2cccs2)C([n+]2ccc(CCCc3ccccc3)cc2)=C([O-])c2ccccc21	Tau fluor cs inconclusive, Tau ThT inhib 2.8µM
Cc1ccc(Nc2nc3ccccc3s2)c(C)c1	VDR inhibitor inconclusive
COc1cc(NC(=O)NC(C)c2c(-n3cccc3)sc3c2CCN(C)C3)cc(OC)c1 (stereo not given)	Tau fluor cs inconclusive (no result: Sfp PPTase inh, PLK1 PBD inh)
CC(=O)c1ccc2c(c1)C1C=CCC1C(C(=O)O)N2 (stereo not given)	PLK1 PBD inh 7.5µM
Cc1ccc(CSc2nc3ccccc3c(=O)n2CCCC(=O)NCc2ccco2)cc1	Sfp PPTase inh 25µM
COC(=O)c1sccc1NC(=O)c1ccccc1	none
O=C(Nc1cccs1)Nc1cc(C(F)(F)F)ccc1Cl	Tau fluor cs 6.3µM[quencher] (no result: Sfp PPTase inh, PLK1 PBD inh)
CCOc1ccc2c(c1)c(=O)c(C(=O)c1ccc(CC)cc1)cn2CC(=O)Nc1ccc2c(c1)OCCO2	none (no result: Sfp PPTase inh, PLK1 PBD inh)
CCCCOc1ccc(N(CC(=O)NC2CCCCC2)C(=O)c2snc(C(N)=O)c2N)cc1	PLK1 PBD inh 33.6µM, VDR inhibitor inconclusive (no result: Tau fluor cs, Tau FP inhib, Tau ThT inhib)
